Measurements: PubChem BioAssay (EPA / NIEHS)
Records with an inconclusive call do not appear. Active and inactive are the calls of the source. The calls were made as follows, unless noted: active = hit-call score of the fitted dose curve at least 0.9, where 1 is the maximum; inconclusive = response in the unintended direction; inactive = score below 0.9.

Tests used:
[1] = tested on: Thyroperoxidase (TPO), gene 54314; assay: CCTE_Simmons_AUR_rTPO: CCTE's Amplex UltraRed Assay for Thyroperoxidase (TPO) Inhibition, Simmons Lab (AID 2283662);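 also: potency for loss of signal meaning inhibition of peroxidase activity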
Summary of the method: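 Cell-free peroxidase activity assay using rat thyroid gland microsomes with excess H2O2 (300 uM) and 25 uM Amplex UltraRed. Compounds tested from 5 nM to 87.5 uM; fluorescence measured after 30 min at 37C, analysed relative to DMSO baseline.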

[2] = read-out: xenobiotic metabolism (CYP1A2), CYP1A2 (gene 1544); assay: CLD_CYP1A2_6hr: CellzDirect (CLD) Gene Expression Assay for xenobiotic metabolism (CYP1A2) at 6 hours (AID 2283663);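 as to AC50: potency is for induction meaning a rise in mRNA above DMSO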
Summary of the method: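 mRNA levels quantified by quantitative nuclease protection assay with chemiluminescence, 6 h after dosing human primary hepatocyte cultures (two donors) across several concentrations, vehicle 0.2% DMSO. Induction fitted upward versus DMSO; phase-contrast cytotoxicity annotated.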

[3] = CCTE_Simmons_CellTiterGLO_HEK293T: Viability Assessment in CCTE's Assays for Thyroperoxidase (TPO) Inhibition, Simmons Lab (AID 2283665)
Summary of the method: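 Cells were seeded overnight, then exposed to an eight-point series up to 87.5 uM final for 24 hours. CellTiter-Glo reagent was added and luminescence read after 20 min, giving ATP-based viability versus DMSO.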

[4] = Tanguay_ZF_120hpf_TR_legacy: (Legacy) Oregon State University Tanguay Lab 120 Hour Post-fertilization zebrafish Assay for Touch Response (AID 2283667)
Summary of the method: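 Readout is presence or absence of touch response in 120 hpf zebrafish larvae, assessed by brightfield observation after continuous static exposure at 28C. Final vehicle was 0.64% (vol/vol) DMSO.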

[5] = read-out: Cytochrome P450 (CYP24A1_1), CYP24A1 (gene 1591); assay: LTEA_HepaRG_CYP24A1_1: Life Technologies and Expression Analysis (LTEA) Assay for Cytochrome P450 (CYP24A1_1) using HepaRG (AID 2283671; active = hit-call score of the fitted dose curve at least 0.9, where 1 is the maximum; inactive = score below 0.9); conditions: mRNA level, 48 h; actives raise or lower the signal
Summary of the method: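 Cultures of human HepaRG were treated in duplicate for 48 h (0.5% DMSO vehicle, highest dose 100 uM). CYP24A1 mRNA by qRT-PCR, normalized to ACTB, GAPDH, POLR2A.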

[6] = read-out: glucuronosyltransferase (UGT1A1), UGT1A1 (gene 54658); assay: CLD_UGT1A1_6hr: CellzDirect (CLD) Gene Expression Assay for glucuronosyltransferase (UGT1A1) at 6 hours (AID 2283672)
Summary of the method: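 UGT1A1 mRNA induction, read by quantitative nuclease protection assay, 6 h after dosing primary human hepatocytes (two donors, 0.2% DMSO vehicle). Gain of signal fitted relative to vehicle.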

[7] = read-out: ABC Transporter (ABCB11), ABCB11 (gene 8647); assay: CLD_ABCB11_6hr: CellzDirect (CLD) Gene Expression Assay for ABC Transporter (ABCB11) at 6 hours (AID 2283675);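 also: hits raise ABCB11 mRNA level so AC50 marks induction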
Summary of the method: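 Read-out was ABCB11 mRNA gain of signal by quantitative nuclease protection assay, relative to 0.2% DMSO vehicle, 6 h post-dose. Cells were primary human hepatocytes from two donors, treated across multiple concentrations; phase-contrast cytotoxicity noted yes/no.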

[8] = CLD_ACTIN_6hr: CellzDirect (CLD) Gene Expression Assay for Baseline Control (Actin) at 6 hours (AID 2283676);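 also: active means increased actin mRNA relative to DMSO vehicle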
Summary of the method: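 Baseline actin transcript level measured by qNPA (S1 nuclease protection, chemiluminescence) in human hepatocyte cultures 6 h after chemical exposure; 0.2% DMSO vehicle as reference, cytotoxicity noted from morphology.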

[9] = read-out: Cytochrome P450 2B6 (Homo sapiens) (UniProt P20813); assay: CLD_CYP2B6_6hr: CellzDirect (CLD) Gene Expression Assay for xenobiotic metabolism (CYP2B6) at 6 hours (AID 2283677);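 also: actives raise CYP2B6 transcript above DMSO baseline so AC50 marks an inducer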
Summary of the method: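 CYP2B6 transcript levels, read by chemiluminescent qNPA, were fitted for increase versus DMSO baseline; cultured human liver hepatocytes from two donor preparations were harvested 6 h after exposure to test chemicals at multiple concentrations.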

[10] = CCTE_Padilla_ZF_144hpf_TERATOSCORE: (Legacy) CCTE's 144 Hour Post-fertilization zebrafish Assay Teratoscore, Padilla Lab (AID 2283679; active = hit-call score of the fitted dose curve at least 0.9, where 1 is the maximum; inactive = score below 0.9;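 as to AC50: zebrafish embryos with chorions exposed by immersion from 6-8 hpf to 5 dpf with daily renewal; teratogenicity score from eye scoring of death hatching and malformations at 144 hpf; higher score means more developmental defects relative to DMSO baseline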)
Summary of the method: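 Larvae scored by eye at 144 hpf for death, hatching and malformations after a day in clean Hanks'. Before that, daily-renewed exposure at 80 uM (0.4% DMSO, 26C) from roughly 6-8 hpf through 5 dpf, 4 embryos per chemical.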

[11] = read-out: ABC Transporter (ABCB1), ABCB1 (gene 5243); assay: CLD_ABCB1_24hr: CellzDirect (CLD) Gene Expression Assay for ABC Transporter (ABCB1) at 24 hours (AID 2283684)
Summary of the method: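 ABCB1 mRNA induction versus 0.2% DMSO vehicle was read by qNPA chemiluminescence at 24 h. Cultured human hepatocytes from two donor preparations received daily fresh dosing, and phase-contrast cytotoxicity calls were annotated alongside the data.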

[12] = CLD_ACTIN_24hr: CellzDirect (CLD) Gene Expression Assay for Baseline Control (Actin) at 24 hours (AID 2283670)
Summary of the method: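 This 24 h qNPA (S1 nuclease protection, chemiluminescence) actin transcript readout in cultured human liver primary cells serves as baseline control. Signal is fitted upward relative to 0.2% DMSO; chemicals tested at multiple concentrations across two donor preparations.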

[13] = read-out: xenobiotic metabolism (CYP1A1), CYP1A1 (gene 1543); assay: CLD_CYP1A1_24hr: CellzDirect (CLD) Gene Expression Assay for xenobiotic metabolism (CYP1A1) at 24 hours (AID 2283673);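 also: CYP1A1 mRNA level by quantitative nuclease protection with chemiluminescence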
Summary of the method: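 Transcript levels were read at 24 h by qNPA chemiluminescence in human liver primary cells. Cells got daily fresh dosing at multiple concentrations (vehicle 0.2% DMSO). Induction fitted upward against DMSO; phase-contrast cytotoxicity annotated.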

[14] = read-out: Cytochrome P450 3A4 (Homo sapiens) (UniProt P08684); assay: CLD_CYP3A4_6hr: CellzDirect (CLD) Gene Expression Assay for xenobiotic metabolism (CYP3A4) at 6 hours (AID 2283680)
Summary of the method: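 CYP3A4 mRNA induction, 6 h after dosing of cultured primary human hepatocytes from two donors, read by quantitative nuclease protection (qNPA, chemiluminescence). Vehicle 0.2% DMSO as baseline; morphology-based cytotoxicity annotated yes/no.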

[15] = read-out: HMG-CoA synthase (HMGCS2), HMGCS2 (gene 3158); assay: CLD_HMGCS2_6hr: CellzDirect (CLD) Gene Expression Assay for HMG-CoA synthase (HMGCS2) at 6 hours (AID 2283682);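 also: actives raise HMGCS2 transcript above the 0.2% DMSO vehicle baseline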
Summary of the method: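 HMGCS2 transcript induction read by quantitative nuclease protection with chemiluminescence, 6 h after dosing of primary human hepatocytes. Baseline was 0.2% DMSO vehicle; phase-contrast morphology gave a yes/no cytotoxicity annotation.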

[16] = read-out: xenobiotic metabolism (CYP1A2), CYP1A2 (gene 1544); assay: CLD_CYP1A2_24hr: CellzDirect (CLD) Gene Expression Assay for xenobiotic metabolism (CYP1A2) at 24 hours (AID 2283683)
Summary of the method: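 CYP1A2 mRNA induction measured by quantitative nuclease protection (chemiluminescent) in human primary hepatocytes 24 h after multi-concentration chemical dosing with daily fresh solutions. DMSO (0.2%) baseline; positive-direction fitting; morphology-based cytotoxicity noted.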

[17] = read-out: alkyl and aryl transferase (GSTA2), GSTA2 (gene 2939); assay: CLD_GSTA2_6hr: CellzDirect (CLD) Gene Expression Assay for alkyl and aryl transferase (GSTA2) at 6 hours (AID 2283666)
Summary of the method: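 GSTA2 transcript induction at 6 h, quantified by nuclease protection (qNPA) with chemiluminescent detection, in human liver primary hepatocytes exposed to several compound concentrations with 0.2% DMSO as baseline; phase-contrast morphology annotated apparent cytotoxicity.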

[18] = read-out: organic anion transporter (SLCO1B1), SLCO1B1 (gene 10599); assay: CLD_SLCO1B1_6hr: CellzDirect (CLD) Gene Expression Assay for organic anion transporter (SLCO1B1) at 6 hours (AID 2283668);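 also: active means mRNA induction above DMSO baseline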
Summary of the method: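 SLCO1B1 mRNA induction measured 6 h after dosing by quantitative nuclease protection with chemiluminescent read-out, in human primary hepatocyte cultures given chemicals at several concentrations (vehicle 0.2% DMSO). Increase over DMSO baseline fitted; morphology-based cytotoxicity annotated yes/no.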

[19] = read-out: sulfotransferase (SULT2A), SULT2A1 (gene 6822); assay: CLD_SULT2A_6hr: CellzDirect (CLD) Gene Expression Assay for sulfotransferase (SULT2A) at 6 hours (AID 2283669);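 also: hits raise transcript level above the DMSO vehicle baseline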
Summary of the method: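 Measured 6 h after dosing, SULT2A1 mRNA in human hepatocyte lysates was quantified by S1 nuclease protection with chemiluminescent detection. Increases fitted against 0.2% DMSO vehicle baseline; phase-contrast cytotoxicity recorded yes/no.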

Measured: AC50

Chain of Cytochrome P450 3A4 (Homo sapiens) (P08684 whole entry, looked up): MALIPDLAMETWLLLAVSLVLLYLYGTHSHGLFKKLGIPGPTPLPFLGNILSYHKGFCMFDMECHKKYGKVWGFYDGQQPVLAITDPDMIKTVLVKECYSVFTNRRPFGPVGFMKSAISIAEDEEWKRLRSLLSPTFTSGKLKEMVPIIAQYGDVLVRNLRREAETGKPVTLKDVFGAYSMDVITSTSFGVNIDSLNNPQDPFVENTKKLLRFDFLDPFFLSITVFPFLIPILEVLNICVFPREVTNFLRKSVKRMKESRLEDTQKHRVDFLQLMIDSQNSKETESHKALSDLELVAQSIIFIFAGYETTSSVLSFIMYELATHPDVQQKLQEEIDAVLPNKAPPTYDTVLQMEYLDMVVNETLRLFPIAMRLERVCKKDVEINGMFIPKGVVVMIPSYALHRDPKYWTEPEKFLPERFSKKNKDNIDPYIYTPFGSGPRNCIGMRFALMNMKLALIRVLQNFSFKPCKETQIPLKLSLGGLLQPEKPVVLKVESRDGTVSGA

CCOC(=O)CC(SP(=O)(OC)OC)C(=O)OCC (stereo not drawn)
active: [1] 29.2 µM | [9] 14.4 µM
inactive: [2] | [3] | [4] | [5] | [6] | [7] | [8] | [10] | [11]

CCOP(=S)(OCC)Oc1ccc2c(C)c(Cl)c(=O)oc2c1
active: [1] 38.5 µM | [13] 1.89 µM | [9] 1.44 µM | [10] 27.3 µM | [15] 0.00508 µM | [16] 0.527 µM
not listed: [2] | [8] | [17] | [18] | [19]
inactive: all other assays above

CCC(=O)Nc1ccc(Cl)c(Cl)c1
inactive: [3] | [17] | [4] | [6] | [7] | [15]
active: [1] 36 µM | [2] 8.75 µM | [9] 7.9 µM | [10] 61.3 µM

CCCSP(=O)(OCC)SCCC
active: [1] 19.4 µM | [9] 0.374 µM | [16] 4.21 µM
not listed: [4] | [5] | [8] | [12] | [13] | [17]
inactive: all other assays above

CCOP(=O)(OCC)Oc1cc(C)nc(C(C)C)n1
inactive: [2] | [4] | [18] | [19] | [6] | [7] | [8] | [14] | [15]
active: [9] 20 µM | [10] 38.2 µM | [16] 30.7 µM

S=C1NCCN1
inactive: [3] | [4] | [18] | [12] | [7] | [8] | [9] | [10] | [14] | [11]
active: [1] 6.05 µM

CC(COc1ccc(Oc2ccccc2)cc1)Oc1ccccn1 (stereo not drawn)
inactive: [2] | [4] | [18] | [5] | [6] | [7] | [15] | [11]
active: [9] 3.97 µM | [10] 47.6 µM | [14] 20 µM

CNC(=O)Oc1cccc2c1OC(C)(C)O2
inactive: [4] | [19] | [12] | [5] | [6] | [14] | [15] | [11]
active: [2] 3.97 µM | [9] 2.74 µM | [10] 50.1 µM
